Inconclusive results are not listed. Unmarked numbers belong to inactive results. The source made the active and inactive calls. Calls come from the whole dose curve; as a rule, active = well fitted cell-killing curve with a large enough effect in the repeat runs; inconclusive = weak or mixed curves, or effect the other way; inactive = flat fitted curve, though single readings scatter.
Assay: cAMP Responsive Elements (CRE) small molecule antagonists, cell-based qHTS assay: qHTS cell viability counter screen (AID 2060913); note: nearly all actives have a fitted effect of over 40% in size
Conditions: CRE-bla HEK293T viability, CellTiter-Glo luminescence, 5 h; series mostly up to 92.4 µM; viability change, negative = cytotoxic: at the top concentration
Summary of the method: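 Cytotoxicity counter screen multiplexed with the CRE-bla antagonist read: HEK293T cells in DMEM with dialyzed FBS and 25 mM HEPES were treated 3 hrs under 0.25 uM final NKH477, then viability measured by CellTiter-Glo luminescence.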
% is set by controls: 0 for no effect and ±100 for the full control effect; potency is the fitted concentration of half-maximal effect.

| Structure (SMILES) | viability change, negative = cytotoxic | Potency |
| --- | --- | --- |
| Nc1ccc(S(=O)(=O)Nc2ccc(Cl)nn2)cc1 | 1.99% [at 42.5 µM] |  |
| C=CCOC(=O)CCCCCC | 0.127% |  |
| c1ccc(CNc2ncnc3c2ncn3C2CCCCO2)cc1 (stereo not given) | -0.0063% |  |
| CNCC(O)c1ccc(O)c(O)c1 (stereo not given) | 6.12% [at 42.5 µM] |  |
| CC(C)(C)c1nnc(NS(=O)(=O)c2ccc(N)cc2)s1 | -1.02% [at 42.5 µM] |  |
| CCCCNC(N)=O |  | inactive |
| CCOC(=O)Nc1ccc2c(c1)N(C(=O)CCN1CCOCC1)c1ccccc1S2 | -0.711% [at 42.5 µM] |  |
| Cc1ccc(C(C)(C)C)c(O)c1 | -8.14% |  |
| CC(C)c1cccc(C(C)C)c1N | -1% |  |
| CN(C)CCN(Cc1ccccc1)c1ccccn1 | -7.15% [at 42.5 µM] |  |
| CC(=O)OCC(COC(C)=O)OC(C)=O |  | inactive |
| Cc1cn([C@H]2C[C@H](F)[C@@H](CO)O2)c(=O)[nH]c1=O | 0.0162% [at 42.5 µM] |  |
| CCOC(=O)[C@H](CCc1ccccc1)N[C@@H](C)C(=O)N1C(=O)N(C)C[C@H]1C(=O)O | -0.436% [at 42.5 µM] |  |
| CCCCCC1Nc2cc(C(F)(F)F)c(S(N)(=O)=O)cc2S(=O)(=O)N1 (stereo not given) | -2.19% [at 42.5 µM] |  |
| CCNC(=O)NCCCOc1cccc(CN2CCCCC2)c1 | 5.27% [at 42.5 µM] |  |
| CC1(C)OC(=O)Nc2ccc(Br)cc21 | 1.28% [at 42.5 µM] |  |
| O=S1OCCO1 | 3.85% |  |
| c1ccc(CSCc2ccccc2)cc1 | 1.87% |  |
| CN(C)Cc1ccccc1O | -3.77% |  |
| C[C@@H](N)C(=O)O | 5.43% [at 42.5 µM] |  |
| O=C(Nc1ccc(Cl)cc1)Nc1ccc(Cl)c(C(F)(F)F)c1 |  | 26.6 µM (active) |
| Cc1cccc(C)n1 | -0.0009% |  |
| CCOC(=O)COc1ccc(C)cc1 | -2.49% |  |
| Oc1ccc(Nc2ccccc2)cc1 | 0.474% |  |
| CC1(c2ccccc2)OC(C(=O)O)=CC1=O (stereo not given) | -3.57% [at 42.5 µM] |  |

Source: PubChem BioAssay (Tox21)
